An excerpt weighted towards active compounds, which were near 1.4% of everything screened.
AmpC no deterg: qHTS Inhibitors of AmpC Beta-Lactamase (assay without detergent) | actives 0.52% (n = 330,000) | AmpC nitrocefin hydrolysis, absorbance 480 nm, 0.0001% Triton | AID 485341, 2010 | Potency, µM (highest dose often 57.1 µM), for the others: at the highest dose activity change, negative = inhibition, usual class: inhibitors | P00811;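 further: plate controls were no compound for no effect and no enzyme for full effect; nearly all actives have a fitted effect of over 20% in size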
Target sequence (P00811 whole entry, looked up): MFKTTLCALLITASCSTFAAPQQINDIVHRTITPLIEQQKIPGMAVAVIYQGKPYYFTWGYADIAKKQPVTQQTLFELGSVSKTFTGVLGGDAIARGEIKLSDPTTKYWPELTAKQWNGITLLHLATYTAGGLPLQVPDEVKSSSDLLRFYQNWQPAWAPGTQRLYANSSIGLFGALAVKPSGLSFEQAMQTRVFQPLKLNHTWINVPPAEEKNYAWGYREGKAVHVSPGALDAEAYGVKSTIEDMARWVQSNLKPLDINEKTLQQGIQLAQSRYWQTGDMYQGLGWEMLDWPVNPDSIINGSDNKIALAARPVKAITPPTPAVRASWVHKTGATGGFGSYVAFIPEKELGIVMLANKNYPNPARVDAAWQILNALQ
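20 mM phosphate pH 7.0 + 0.01% (detergent screen) or 0.0001% Triton X-100; 5.3 nM AmpC reagent; cpd preinc 15 min RT; nitrocefin (800 uM stock) to start; A480 q20 s × 4 min; Activity was normalised to no-enzyme and no-compound control wells.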
VACV mCherry inh: qHTS for Stage-Specific Inhibitors of Vaccinia Orthopoxvirus: mCherry Reporter Primary qHTS | Vaccinia virus mCherry reporter infection, fluorescence | Potency, µM (top dose mostly 36.5 µM), without a hit: at the highest dose activity change, negative = inhibition, hits mostly inhibitors | actives 0.63% (n = 310,000) | AID 720579, 2013; calls by dose curve; tested in A549 cells; further: on the % scale 0 is the no-effect control and ±100 the full control effect; nearly all actives have a fitted effect of over 35% in size
VACV Venus inh: qHTS for Stage-Specific Inhibitors of Vaccinia Orthopoxvirus: Venus Reporter Primary qHTS; Vaccinia virus Venus reporter expression, fluorescence; Potency, µM (top dose mostly 36.5 µM), inactives show at the highest dose activity change, negative = inhibition, most hits filed as inhibitors; actives 0.46% (n = 330,000); AID 720580, 2013; calls by dose curve; tested in A549 cells; further: on the % scale 0 is the no-effect control and ±100 the full control effect; nearly all actives have a fitted effect of over 30% in size
SARS PLP yeast: qHTS of Yeast-based Assay for SARS-CoV PLP; S. cerevisiae expressing SARS-CoV PLpro, growth rescue; actives 0.19% (n = 330,000); AID 485353, 2010; Potency, µM (highest dose often 32.9 µM), inactives show at the top dose activity, positive = growth rescue, actives largely listed as activators; calls by dose curve; further: 0% is about no effect; nearly all actives have a fitted effect of over 55% in size
AMA1-RON2 inh: qHTS for Inhibitors of AMA1-RON; Towards Development of Antimalarial Drug Lead: Primary Screen; Plasmodium falciparum AMA1 (3D7) - RON2 peptide interaction; AlphaScreen AMA1-biotinylated RON2 peptide binding; Potency, µM (titrated, usually from 58.2 µM), for the others: at the highest dose activity change, negative = inhibition, usual class: inhibitors; actives 0.2% (n = 360,000); AID 720542, 2013;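 further: 0% = vehicle wells and -100% = peptide control; nearly all actives have a fitted effect of over 45% in size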
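AMA1 (3D7) with his tag at 25 nM final met compounds first, then biotinylated RON2 peptide at 25 nM; detection used donor plus acceptor beads, 10 µg/mL apiece, read by AlphaScreen after 30 min at room temperature.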
AmpC inh detg: qHTS Inhibitors of AmpC Beta-Lactamase (assay with detergent). P00811. AmpC hydrolysis of nitrocefin, absorbance 480 nm, 0.01% Triton. Potency, µM (titrated, usually from 114 µM), for the others: top-dose activity change, negative = inhibition, most hits filed as inhibitors. actives 0.041% (n = 370,000). AID 485294, 2010;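 further: 0% = no-compound wells and -100% = no-enzyme wells; nearly all actives have a fitted effect of over 25% in size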
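20 mM phosphate pH 7.0 + 0.01% (detergent screen) or 0.0001% Triton X-100; 5.3 nM AmpC reagent; cpd preinc 15 min RT; nitrocefin (800 uM stock) to start; A480 q20 s × 4 min; Activity was normalised to no-enzyme and no-compound control wells.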
Numbers without * were called inactive; i = inactive; ? = inconclusive; · = no result shown; [ ] = dose if it differs, or a comment. Unless noted, the call rests on the fitted dose curve; in most records, active means well fitted curve in the direction sought with a large enough effect; inconclusive means small, poorly fitted or top-dose-only effect, or another doubt; inactive means no such curve, though single readings can be large; an effect the other way counts as inactive or inconclusive. Potency means the concentration at half of the fitted maximal effect.

SMILES | AmpC no deterg | VACV mCherry inh | VACV Venus inh | SARS PLP yeast | AMA1-RON2 inh | AmpC inh detg
Cc1ccc(S/C(=N/S(=O)(=O)c2ccc(Cl)cc2)c2ccccc2)cc1 | · | 0% | -18% | · | · | ·
Cc1ccccc1C1NC(c2ccccc2C)C([N+](=O)[O-])C(C)(C)C1[N+](=O)[O-] (stereo not drawn) | -1% | ? | -10% | 0% | -5% | -2%
CC(=O)c1ccc(NC(=O)c2cn(-c3ccccc3)nc2-c2ccc(Br)cc2)cc1 | · | ? | -19% | · | · | 14%
CCc1nn(CCCC(=O)N2CCN(c3cc(Cl)ccc3C)CC2)c(=O)c2cc3occc3n12 | · | -17% | -18% | · | · | -6%
Cc1ccc2[nH]nc(C(=O)N3CCOc4ccc(CN5CCc6sccc6C5)cc4C3)c2c1 | · | 13µM* | -20% | · | · | ·
Cc1cc(C)cc(NC(=O)COC(=O)c2n[nH]c3ccccc23)c1 | 16µM* | -9% | -22% | 0% | 18% | -4%
CCc1nnc(NC(=O)CSc2nnc3ncccn23)s1 | 0.32µM* | -2% | -16% | 4% | 16% | 4%
Cc1ccc(CSC(Nc2ccc(F)cc2)=C(C#N)C#N)cc1 | -43% | -13% | ? | -2% | -7% | 1%
Cc1cc(C)cc(CN2CCOc3ccc(CN4CCC(O)(c5cccnc5)CC4)cc3C2)c1 | · | -2% | -9% | · | · | ·
Cc1ccc(C)c(NC(=S)NNC(=O)c2csc(C(C)C)c2)c1 | -12% | · | · | 10µM* | 93% | -1%
CCOc1ccc(/C=N/NC(=O)c2[nH]ncc2Br)c(O)c1 | -29% | 1.3µM* | ? | -2% | 37% | 2%
Cn1c(SCC(=O)C(C)(C)C)nnc1-c1ccncc1 | -3% | · | · | 10% | 1% | -6%
Cc1ccccc1C(=O)NC(C)c1nnc2n1CCN(Cc1ccc(F)cc1)CC2 (stereo not drawn) | · | -2% | 1% | · | · | ·
NC(=O)NOCc1ccccc1 | -8% | -8% | -12% | 3% | 3% | 4%
NC(=Nc1nc(-c2ccccn2)cc2ccccc12)c1ccccn1 | · | 0.32µM* | ? | · | 23% | ·
Cc1cc(C)c(C#N)c(SCCS(=O)(=O)c2ccc(Cl)cc2)n1 | -26% | 4.5µM* | ? | -2% | 8% | -8%
O=C(c1cnn2c1NC(=C1CC1)C=C2C(F)F)N1CCc2ccccc21 | · | -7% | -21% | · | · | ·
N[C@H](C(=O)O)[C@@H]1CC(Cl)=NO1 | · | 2µM* | ? | · | · | ·
COc1ccc(NS(=O)(=O)c2c(F)cc(F)c(Cl)c2F)cc1S(=O)(=O)N1CCCCC1 | -19% | 3.5µM* | 5.6µM* | 1% | 4%[11.6 µM] | 3%
CC1=NN(c2ccccc2)C(=O)/C1=C/c1cccc(C)c1 | -18% | -19% | -15% | 0% | -24% | 1%
O=c1[nH]c2ccc(Cl)cc2c(-c2ccccc2)c1SC(=S)N1CCCCC1 | 10µM* | · | ? | -14% | 14% | -1%
Cc1c(C)n(CCc2ccccc2)c2ncnc(NCCCN(C)C)c12 | 73% | 7.1µM* | ? | 2% | -22% | -1%
CC(O)COCC1OC2OC3C(COCC(C)O)OC(OC4C(COCC(C)O)OC(OC5C(COCC(C)O)OC(OC6C(COCC(C)O)OC(OC7C(COCC(C)O)OC(OC8C(COCC(C)O)OC(OC1C(OCC(C)O)C2OCC(C)O)C(OCC(C)O)C8OCC(C)O)C(OCC(C)O)C7OCC(C)O)C(OCC(C)O)C6OCC(C)O)C(OCC(C)O)C5OCC(C)O)C(OCC(C)O)C4OCC(C)O)C(OCC(C)O)C3OCC(C)O (stereo not drawn) | · | -13% | -15% | · | · | ·
C[C@H](O)[C@@H]1C(=O)N2CCc3c([nH]c4ccccc34)[C@@H]2C[C@@H]1N(C)C(=O)Nc1cc(Cl)cc(Cl)c1 | · | 13µM* | ? | · | -19% | ·
Cc1nc2ccccc2c(=O)n1/N=C/c1c(O)ccc2ccccc12 | -18% | 13µM* | ? | 2% | -34% | 3%
SMILES | AmpC no deterg | VACV mCherry inh | VACV Venus inh | SARS PLP yeast | AMA1-RON2 inh | AmpC inh detg
CC(=O)c1ccc(NC(=O)COC(=O)c2ccccc2N=Nc2ccc(N(C)C)cc2)cc1 | 13% | ? | -14% | 3% | 11µM* | 0%
Cc1ccc2c(CSc3nc4ccccc4c(=O)n3CCCO)cc(=O)oc2c1C | 83% | -16% | ? | 1% | -9% | 6%
O=[N+]([O-])c1ccc(C(c2sc3nc(-c4ccco4)nn3c2O)N2CCC3(CC2)OCCO3)cc1 (stereo not drawn) | · | 6% | 10% | · | · | 0%
COc1ccc(CCNC(=O)CN(C)S(=O)(=O)c2ccc3c(c2)CCC(=O)N3)cc1OC | 6% | i | -9% | 2% | 4% | 5%
CN1CCN(c2nc3c(c(=O)n(C)c(=O)n3C)n2CC(N)=O)CC1 | -15% | -16% | 2% | 11% | 24% | 32µM*
COc1cccc(CCNC(=O)c2cnc3sc(N4CCCC4)nn3c2=O)c1 | · | -29% | ? | · | · | 0%
Cc1ccc2[nH]c(=O)c(CN(CCCO)Cc3nnnn3Cc3ccccc3)cc2c1 | · | -4% | -23% | · | · | ·
COc1ccc(-c2nnc(SCC(=O)Nc3cccc(C(F)(F)F)c3)nc2-c2ccc(OC)cc2)cc1 | · | -16% | -17% | · | · | -2%
O=C(Nc1nc(-c2cc3ccccc3o2)cs1)c1ccc(S(=O)(=O)N2CCCC2)cc1 | 18µM* | · | · | -12% | 15% | -7%
O=C(Nc1ccc(N2CCOCC2)c(S(=O)(=O)Nc2ccccc2Cl)c1)c1ccc(F)cc1 | ? | -12% | -21% | 13% | -8% | ·
Cc1c(O)c(=O)ccn1Cc1ccccc1 | -37% | ? | ? | 10µM* | 107% | ?
CCCc1cc(C(=O)NCCc2ccccc2)no1 | 11µM* | i | 5% | -7% | 8% | -4%
Cc1cc(C)c2nccc(/C=C/c3ccc(N(C)C)cc3)c2c1 | · | -22% | -10% | · | · | ·
COc1cccc(C2C(C#N)=C(N)OC(C(C)(C)C)=C2C#N)c1 (stereo not drawn) | -32% | -16% | -9% | -7% | -10% | -6%
O=C(O)CSc1cc(NS(=O)(=O)c2cccc([N+](=O)[O-])c2)c2ccccc2c1O | -30% | 10µM* | ? | -6% | -13% | 0%
C[N+]1(CC(=O)c2cccc([N+](=O)[O-])c2)CCOCC1 | · | -25% | -20% | · | · | ·
Cc1nc(CN2CCN(C(=O)CC3(c4ccccc4Cl)CC(=O)N(C)C3=O)CC2)cs1 (stereo not drawn) | · | -7% | 2% | · | · | ·
COc1ccc2c(c1)OC[C@H]1[C@H]2N2C(=O)c3ccc(F)cc3NC(=O)[C@@]2(C)[C@H]1c1ccccc1 | · | 18µM* | ? | · | -16% | ·
Cc1ccc2oc(C(=O)Nc3sc4c(c3C(=O)NCc3ccccc3)CCCC4)cc(=O)c2c1 | · | -6% | -5% | · | · | 2%
